In PubChem BioAssay one finds composite z-score and z-score data, which are given here for six compounds.

Active and inactive are the calls of the source.

In assay [1] the test system is Plasmodium falciparum Sir2 (PF13_0152, Sir2A). In words: pfSir2 binders on small-molecule microarrays, primary screen, biochemical, small-molecule microarray, 635 nm fluorescence (AID 1098).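 Further: score merges spot fluorescence intensity with its signal-to-noise ratio.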 As to conditions: small-molecule microarray binding, fluorescence 635 nm; higher = more signal.
Assay [2] in a line: small-molecule microarray binders of probe aDKK1, primary screen, biochemical, biotinylated probe, 635/667 nm fluorescence (AID 1099).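 Further: score merges 667nm spot fluorescence with signal to noise across triplicate slides.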 As to conditions: higher = more signal.
A short description of assay [3]: small-molecule microarray binders of probe aCHRDL2, primary screen, biochemical, biotinylated probe, 635/667 nm fluorescence (AID 1100). As to conditions: higher = more signal.
The nature of assay [4]: splicing luciferase reporter signal modulators, primary screen, spliceosome inhibition project, cell-based, HEK293, splice +/- reporter (AID 1101).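 Further: HEK293 cells carrying a splicing-competent luciferase reporter gene; test concentration not given here.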 The following applies: luminescence, 24 h, higher = more signal, called active from +8 up or from −8 down.
Assay [5] has as its target Fibroblast growth factor 10 (Homo sapiens) (UniProt O15520). In words: FGF10 binders on small-molecule microarrays, primary screen, biochemical, small-molecule microarray, 635 nm fluorescence (AID 1102). As to conditions: FGF10 binding, fluorescence 635 nm, higher = more signal.
The subject of assay [6] is glycogen synthase kinase-3 (GSK3A per assay name; protocol says GSK3B). As to the kind of experiment: GSK3 binders on small-molecule microarrays, primary screen, biochemical, small-molecule microarray, 635 nm fluorescence, GSK3A (AID 1103). Further: the record names both GSK3A and GSK3B. The following applies: small-molecule microarray binding, fluorescence 635 nm; higher = more signal.
The target of assay [7] is Epidermal growth factor receptor (Homo sapiens) (UniProt P00533). In words: EGFR binders on small-molecule microarrays, primary screen, biochemical, small-molecule microarray, 635 nm fluorescence (AID 1104).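 Further: score merges 667 nm emission intensity with spot signal to noise over triplicate slides.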 As to conditions: EGFR binding, higher = more signal.
Assay [8] addresses Follistatin-related protein 3 (Homo sapiens) (UniProt O95633). In words: FSTL3 binders on small-molecule microarrays, primary screen, biochemical, small-molecule microarray, 635 nm fluorescence (AID 1105).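 Further: score merges emission near 667 nm and signal to noise per printed spot across three slides.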 The following applies: FSTL3 binding, higher = more signal.
For assay [9], the target named is Dickkopf-related protein 1 (Homo sapiens) (UniProt O94907). As to the kind of experiment: DKK1 binders on small-molecule microarrays, primary screen, biochemical, small-molecule microarray, 635 nm fluorescence scan (AID 1106).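 Further: score merges emission near 667 nm with signal to noise over three replicate slides.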 As to conditions: DKK1 binding, higher = more signal.
The test system of assay [10] is Inhibin beta A chain (activin A). In words: INHBA (activin A) binders on microarrays, primary screen, biochemical, small-molecule microarray, 635 nm fluorescence scan (AID 1107).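 Further: mouse activin A protein probed at 4.33 µg/mL on printed slides; score merges bound-protein fluorescence near 667 nm with spot signal-to-noise.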 The following applies: small-molecule microarray binding, higher = more signal.
The subject of assay [11] is Human papillomavirus type 1a protein E7 (residues 44-93). As to the kind of experiment: HPV1a E7 fragment binders on microarrays, primary screen, biochemical, small-molecule microarray, residues 44-93, 635 nm fluorescence (AID 1108).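 Further: E7 fragment applied at 1 µg/mL in TBST for 1 h at 4 C; score combines spot fluorescence with its signal to noise ratio.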 The following applies: small-molecule microarray binding, fluorescence 635 nm; higher = more signal.
Assay [12] can be described thus: modulators of HCV replicon luciferase signal, primary screen, HCV replication inhibitor project, Huh7 cells, luciferase reporter (AID 1109).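 Further: huh7 hepatoma cells harbouring a luciferase neomycin HCV replicon reporter; luciferase luminescence as measure of HCV replicon replication; test concentration not given here.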 As to conditions: 48 h, higher = more signal.
The target of assay [13] is Left-right determination factor 2 (Homo sapiens) (UniProt O00292). In words: LEFTY2 binders on small-molecule microarrays, primary screen, biochemical, small-molecule microarray, 635 nm fluorescence scan (AID 1110). The following applies: LEFTY2 binding, higher = more signal.
For assay [14], the target named is Calmodulin-1 (Homo sapiens) (UniProt P0DP23). As to the kind of experiment: CALM1 binders on microarrays, EGTA buffer, profiling panel, biochemical, small-molecule microarray, Cy5-labelled CALM1 (AID 1111).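 Further: labelled calmodulin applied in Tris saline Tween buffer holding calcium plus EGTA and DTT.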 As to conditions: Cy5-CALM1 binding fluorescence, higher = more signal.
For assay [15] the target is unchanged. In words: calcium-bound CALM1 binders on microarrays, profiling panel, artefact control for SMM control-protein annotation, biochemical, small-molecule microarray, Cy5-labelled CALM1, plus calcium (AID 1112).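 Further: score merges spot fluorescence with signal to noise from triplicate slides.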 The following applies: Cy5-CALM1 binding fluorescence, higher = more signal.
The nature of assay [16]: small-molecule microarray binders of probe aWnt5a, primary screen, biochemical, biotinylated probe, 635/667 nm fluorescence (AID 1113).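 Further: score merges 667 nm fluorescence intensity with signal-to-noise per printed feature.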 The following applies: higher = more signal.
A short description of assay [17]: small-molecule microarray binders of probe aShh, primary screen, biochemical, biotinylated probe, 635/667 nm fluorescence (AID 1114).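 Further: probe is biotin-labelled aShh protein from a stem cell growth factor screen; measures binding of labelled protein to compounds printed on the slide; score merges feature fluorescence at 667 nm with signal-to-noise.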 As to conditions: higher = more signal.
Assay [18] is described as follows: small-molecule microarray binders of probe aNog, primary screen, biochemical, biotinylated probe, 635/667 nm fluorescence (AID 1115).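 Further: probe is biotinylated aNog protein used at 0.15 µg/mL for 1 h at 4 C; z-score combines 667 nm fluorescence of each spot with its signal to noise.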 The following applies: higher = more signal.
Assay [19] concerns the target Torsin-1A-interacting protein 1 (Homo sapiens) (UniProt Q5JTV8). As to the kind of experiment: LAP1 binders from COS7 cell lysate, primary screen, small-molecule microarray, 635/667 nm fluorescence (AID 1116). The following applies: COS7-hLAP1 lysate binding, 635 nm fluorescence, higher = more signal.
The target of assay [20] is Alpha-bungarotoxin (Bungarus multicinctus) (UniProt P60615). In words: alpha-bungarotoxin binders on microarray, profiling panel, artefact control for SMM control protein annotation, biochemical, small-molecule microarray, Alexa647 label, 635/667 nm fluorescence (AID 1117). As to conditions: alpha-BTX-A647 binding fluorescence, higher = more signal.
Alpha-bungarotoxin (Bungarus multicinctus), sequence (P60615 whole entry, looked up): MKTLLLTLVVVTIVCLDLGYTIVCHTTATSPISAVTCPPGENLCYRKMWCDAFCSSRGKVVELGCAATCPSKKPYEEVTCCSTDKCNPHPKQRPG

Follistatin-related protein 3 (Homo sapiens), sequence (O95633 whole entry, looked up): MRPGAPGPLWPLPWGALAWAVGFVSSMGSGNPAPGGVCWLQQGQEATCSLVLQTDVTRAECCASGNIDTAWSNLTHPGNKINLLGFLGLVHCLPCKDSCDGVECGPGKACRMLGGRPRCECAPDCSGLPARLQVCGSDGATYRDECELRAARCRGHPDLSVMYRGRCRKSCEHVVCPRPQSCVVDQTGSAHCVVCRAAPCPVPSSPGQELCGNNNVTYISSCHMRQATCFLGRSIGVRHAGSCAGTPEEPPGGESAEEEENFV
Left-right determination factor 2 (Homo sapiens), sequence (O00292 whole entry, looked up): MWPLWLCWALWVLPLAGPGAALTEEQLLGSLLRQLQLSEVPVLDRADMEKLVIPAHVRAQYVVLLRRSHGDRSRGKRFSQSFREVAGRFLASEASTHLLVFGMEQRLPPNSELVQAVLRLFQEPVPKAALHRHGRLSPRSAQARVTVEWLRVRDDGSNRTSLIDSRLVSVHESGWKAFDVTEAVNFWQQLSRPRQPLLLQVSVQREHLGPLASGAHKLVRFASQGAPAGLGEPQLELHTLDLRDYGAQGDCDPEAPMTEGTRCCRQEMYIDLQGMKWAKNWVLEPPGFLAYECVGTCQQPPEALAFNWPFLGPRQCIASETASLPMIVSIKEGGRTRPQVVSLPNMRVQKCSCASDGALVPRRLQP
Fibroblast growth factor 10 (Homo sapiens), sequence (O15520 whole entry, looked up): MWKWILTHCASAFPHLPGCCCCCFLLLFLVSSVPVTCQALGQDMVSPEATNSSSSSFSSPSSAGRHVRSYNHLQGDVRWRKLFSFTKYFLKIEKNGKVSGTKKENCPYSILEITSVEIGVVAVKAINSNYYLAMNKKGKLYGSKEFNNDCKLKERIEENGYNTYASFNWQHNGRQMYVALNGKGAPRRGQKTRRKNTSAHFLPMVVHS
Dickkopf-related protein 1 (Homo sapiens), sequence (O94907 whole entry, looked up): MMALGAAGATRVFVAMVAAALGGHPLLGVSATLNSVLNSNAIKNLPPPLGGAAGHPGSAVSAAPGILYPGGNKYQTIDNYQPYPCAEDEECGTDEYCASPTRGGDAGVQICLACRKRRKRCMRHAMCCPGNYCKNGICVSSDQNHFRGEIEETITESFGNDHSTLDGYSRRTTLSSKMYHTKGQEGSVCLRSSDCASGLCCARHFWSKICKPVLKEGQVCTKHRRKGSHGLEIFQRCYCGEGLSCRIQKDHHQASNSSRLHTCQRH
Epidermal growth factor receptor (Homo sapiens), sequence (P00533 whole entry, looked up): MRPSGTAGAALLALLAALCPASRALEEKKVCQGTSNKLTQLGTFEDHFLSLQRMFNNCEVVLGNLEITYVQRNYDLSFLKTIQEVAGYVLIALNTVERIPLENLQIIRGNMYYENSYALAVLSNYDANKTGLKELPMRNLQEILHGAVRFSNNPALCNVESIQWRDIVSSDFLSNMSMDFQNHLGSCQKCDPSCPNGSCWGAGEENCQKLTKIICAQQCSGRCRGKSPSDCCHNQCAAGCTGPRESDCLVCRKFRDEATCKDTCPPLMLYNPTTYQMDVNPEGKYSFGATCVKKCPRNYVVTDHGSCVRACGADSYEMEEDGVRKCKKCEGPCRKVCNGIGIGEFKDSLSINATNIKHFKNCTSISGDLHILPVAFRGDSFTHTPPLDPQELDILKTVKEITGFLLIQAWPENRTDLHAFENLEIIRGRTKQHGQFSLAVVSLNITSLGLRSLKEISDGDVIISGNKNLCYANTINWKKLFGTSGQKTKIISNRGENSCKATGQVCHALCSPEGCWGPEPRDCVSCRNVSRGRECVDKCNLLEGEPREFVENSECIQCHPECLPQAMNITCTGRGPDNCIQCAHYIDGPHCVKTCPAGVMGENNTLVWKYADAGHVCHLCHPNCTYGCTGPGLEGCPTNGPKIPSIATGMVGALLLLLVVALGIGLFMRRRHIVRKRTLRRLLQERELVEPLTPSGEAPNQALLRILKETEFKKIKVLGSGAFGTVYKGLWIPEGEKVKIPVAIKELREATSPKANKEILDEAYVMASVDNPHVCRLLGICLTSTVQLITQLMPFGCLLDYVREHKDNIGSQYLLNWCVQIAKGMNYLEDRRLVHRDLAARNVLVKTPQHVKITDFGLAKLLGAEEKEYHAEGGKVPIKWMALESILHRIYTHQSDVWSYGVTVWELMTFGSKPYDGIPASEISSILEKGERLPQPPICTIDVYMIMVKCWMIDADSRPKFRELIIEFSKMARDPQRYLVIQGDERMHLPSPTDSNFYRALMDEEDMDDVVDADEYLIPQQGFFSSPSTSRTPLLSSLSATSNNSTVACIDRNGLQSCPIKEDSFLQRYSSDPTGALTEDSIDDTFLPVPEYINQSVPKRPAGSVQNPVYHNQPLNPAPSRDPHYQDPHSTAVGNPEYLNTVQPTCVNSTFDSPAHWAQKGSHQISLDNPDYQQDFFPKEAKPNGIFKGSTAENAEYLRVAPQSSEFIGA
Torsin-1A-interacting protein 1 (Homo sapiens), sequence (Q5JTV8 whole entry, looked up): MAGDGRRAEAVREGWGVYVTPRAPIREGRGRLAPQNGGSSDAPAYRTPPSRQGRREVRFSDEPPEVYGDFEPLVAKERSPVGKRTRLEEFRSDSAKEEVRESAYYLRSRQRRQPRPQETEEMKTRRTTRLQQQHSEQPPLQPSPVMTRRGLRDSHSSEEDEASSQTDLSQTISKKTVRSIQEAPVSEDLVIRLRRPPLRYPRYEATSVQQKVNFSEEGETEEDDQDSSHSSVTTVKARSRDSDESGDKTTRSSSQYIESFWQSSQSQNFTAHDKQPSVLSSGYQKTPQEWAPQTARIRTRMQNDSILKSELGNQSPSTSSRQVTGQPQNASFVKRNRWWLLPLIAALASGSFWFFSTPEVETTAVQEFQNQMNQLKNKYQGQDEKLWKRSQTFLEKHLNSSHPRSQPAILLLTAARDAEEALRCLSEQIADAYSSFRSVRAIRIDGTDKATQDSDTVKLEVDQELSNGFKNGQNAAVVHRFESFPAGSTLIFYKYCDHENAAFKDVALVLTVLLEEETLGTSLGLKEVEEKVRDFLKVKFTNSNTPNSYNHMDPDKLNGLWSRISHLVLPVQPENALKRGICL

With `[N-]=[N+]=Nc1ccccc1[C@@H]1OC(c2ccc(OCCCO)cc2)=N[C@]1(CCS(=O)(=O)c1ccccc1)C(=O)NCC(O)CO` (stereo not given in full), the composite z-score is 1.73 in assay [1]; -0.181 in assay [2]; 0.72 in [3]; -0.176 in assay [5]; 0.434 in assay [6]; -0.586 in assay [7]. Further, the composite z-score in [8] is -0.332; in [9], -0.328; in [10], 0.693; in assay [11] it was 0.535; in [13] it was -0.741; in assay [14], 0.867. For the same compound, the composite z-score in [15] was -0.271; in assay [16], -0.0977; in assay [17] it was -0.0011; in assay [18] it was 0.437; in assay [19] it was 2.18; in [20], 0.534. In addition, the z-score in [4] is -0.633 (inactive); in assay [12], -0.485.
Regarding `CC(C)c1nc2cc(Br)ccc2c(=O)o1`, the composite z-score was 0.338 in [1]; 0.444 in assay [2]; -0.123 in assay [3]; 0.755 in assay [5]; 1.02 in assay [6]; 0.397 in [7]. Besides, the composite z-score in [8] is 0.523; in [9], 0.359; in assay [10], -0.585; in [11], 1.32; in [13] it was 0.371; in assay [14], 2. Moreover, the composite z-score in assay [15] is 0.93; in assay [16], -0.0367; in [17], -0.427; in assay [18], 0.418; in assay [19], 1.61; in [20], 0.868. Moreover, the z-score in assay [4] was 1.44 (inactive); in [12], -0.559.
Turning to `NC(=O)NCC#Cc1ccc2c(c1)[C@]1(C(=O)N2)[C@H](c2ccc(OCCO)cc2)N2[C@H](c3ccccc3)[C@H](c3ccccc3)OC(=O)[C@H]2[C@@H]1C(=O)O`, the composite z-score in assay [1] is 1.05; in assay [2], 0.151; in assay [3] it was 0.654; in assay [5], -0.808; in [6] it was -1.84; in [7] it was -0.716. Moreover, the composite z-score in [8] is -0.567; in assay [9] it was -0.57; in assay [10] it was 0.993; in [11], -0.979; in assay [13], -0.644; in assay [14] it was 0.024. Besides, the composite z-score is 0.991 in assay [15]; -0.122 in assay [16]; -0.102 in assay [17]; 0.281 in assay [18]; 0.561 in assay [19]; 2.44 in assay [20]. In addition, the z-score in assay [4] is -0.708 (inactive); in [12] it was -0.591.
For `O=C1C[C@@](C(=O)NC2CC2)(c2ccc([N+](=O)[O-])cc2)[C@@H](c2ccc(CO)cc2)N1C1CCCCC1`, the composite z-score in assay [1] worked out at 1.68; in assay [2], 0.0035; in assay [3], 0.49; in [5], 1.5; in assay [6], 0.808; in [7] it was 0.359. Also, the composite z-score came out at 1.32 in assay [8]; 0.517 in assay [9]; 0.357 in assay [10]; 1.44 in assay [11]; 0.257 in [13]; 0.522 in assay [14]. Further, the composite z-score is 0.435 in assay [15]; -0.1 in assay [16]; 0.149 in [17]; -0.292 in assay [18]; 1.43 in assay [19]; 0.538 in assay [20]. Further, the z-score was -0.975 (inactive) in assay [4] and -2.02 in [12].
For `O=C1C2C=CC(C(O)C3CCCCC3)N(n3cnnc3)C2C(=O)N1Cc1ccccc1` (stereo not given), the composite z-score is 0.815 in [1]; 0.224 in [2]; 0.623 in assay [3]; 1.16 in assay [5]; 1.1 in assay [6]; 0.0887 in assay [7]. Further, the composite z-score in assay [8] was 1.21; in assay [9] it was -0.0435; in assay [10], 1.13; in [11], 1.45; in assay [13] it was -0.0665; in [14] it was 0.879. The composite z-score in [15] was -0.195; in assay [16], 0.0914; in assay [17], -0.0064; in [18], 1.07; in assay [19], 0.598; in assay [20], 0.496. In addition, the figures for the z-score in assay [4] and in [12] were -1.3 (inactive) and -0.911, respectively.
Consider `CCCC=C(CCC)[C@@H](NC(=O)c1ccc(C(F)(F)F)cc1)c1ccc(C(F)(F)F)cc1`, for which the composite z-score in assay [1] is 0.654; in assay [2] it was 0.73; in assay [3], 1.09; in assay [5], 0.793; in assay [6], 1.13; in assay [7], -0.254. Moreover, the composite z-score is 0.468 in assay [8]; -0.906 in assay [9]; 0.932 in assay [10]; 1.36 in [11]; -0.203 in assay [13]; 1.72 in [14]. The composite z-score was found to be 1.09 in [15]; 0.253 in assay [16]; 0.778 in assay [17]; 1.78 in assay [18]; 0.926 in assay [19]; 0.942 in assay [20]. The z-score was -3.17 (inactive) in [4] and -1.5 in assay [12].
